Measured values: PubChem BioAssay (NCATS)
Results filed as inconclusive are left out. A number with no mark means an inactive call. Calls come from the whole dose curve; as a rule, active = well fitted curve in the direction sought with a large enough effect; inconclusive = small, poorly fitted or top-dose-only effect, or another doubt; inactive = no such curve, though single readings can be large or run the other way.

Assay: qHTS Assay for Identifying Gametocytocidal Compounds (AID 743244);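 note: actives lower the fluorescent signal which means gametocytes are killed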
Conditions: P. falciparum 3D7 stage III-V gametocytes, alamarBlue, 72 h; max response: hits give low values
Procedure, shortened: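 Viability read-out was resazurin reduction (alamarBlue, 24 h) measured at Ex 525/Em 598 nm. Beforehand, late-stage (III-V) 3D7 P. falciparum gametocytes at 20,000 cells/well were incubated with compound 72 h at 37C under 5% CO2.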
% is set by controls: 0 for no effect and ±100 for the full control effect.

Row | SMILES | max response [%]
1 | CC[N+](C)(CC)CCOC(=O)C1c2ccccc2Oc2ccccc21 | 7.42
2 | Cc1ccsc1/C=C/C1=NCCCN1C | 6.27
3 | COc1ccc(Cc2cnc(N)nc2N)cc1OC | 1.42
4 | NCC1CCC(C(=O)Oc2ccc(CCC(=O)O)cc2)CC1 (stereo unspecified) | 9.03
5 | O=C(O)c1ccccc1C(=O)Nc1ccc(S(=O)(=O)Nc2nccs2)cc1 | 31
6 | CC1(C)[C@@H](OC(=O)CCC(=O)O)CC[C@]2(C)[C@H]3C(=O)C=C4[C@@H]5C[C@@](C)(C(=O)O)CC[C@]5(C)CC[C@@]4(C)[C@]3(C)CC[C@@H]12 | -6.25
7 | NS(=O)(=O)c1cc2c(cc1C(F)(F)F)NCNS2(=O)=O | -4.2
8 | CC(=O)N(CC(O)CO)c1c(I)c(C(=O)NCC(O)CO)c(I)c(C(=O)NCC(O)CO)c1I (stereo unspecified) | -11.4
9 | Cc1ccc2c(c1)c1c3n2CCNC3CCC1 (stereo unspecified) | 5.73
10 | O=C(O)c1ccc[n+]([O-])c1 | -6.63
11 | CC(=O)N[C@@H](Cc1ccc(O)cc1)C(=O)O | -6.61
12 | NC(=O)c1ccc([N+](=O)[O-])cc1Cl | -9.98
13 | COCC(=O)Nc1c(I)c(C(=O)NCC(O)CO)c(I)c(C(=O)N(C)CC(O)CO)c1I (stereo unspecified) | 10.5
14 | CC(=O)Nc1ccc(OCCOCCOc2ccc(NC(C)=O)cc2)cc1 | 1.8
15 | NS(=O)(=O)c1ccc(C(=O)O)cc1 | 4.63
16 | Cn1c([N+](=O)[O-])cnc1COC(N)=O | 1.6
